Several values for one entry are separate records, joined by “and”; a condition that tells them apart may be missing. Equal entries are not always repeated. Records with an inconclusive call do not appear. Some structures have more than one record in an assay (separate samples or runs), and their calls can disagree. Activity calls are given as the source filed them. Unless noted, the call rests on the fitted dose curve; in most records, active means well fitted curve in the direction sought with a large enough effect in the repeat runs; inconclusive means weak or mixed curves; inactive means no such curve, though single readings can be large; an effect the other way counts as inactive or inconclusive.

The nature of assay [1]: qHTS assay to identify small molecule agonists of the hypoxia (HIF-1) signaling pathway - cell viability counter screen (AID 1224844; calls by dose curve; further: nearly all actives have a fitted effect of over 50% in size; further: potency means the concentration at half of the fitted maximal effect). In short, it runs like this:
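HRE-bla ME-180 cells in medium with 0.5% dialyzed FBS were preincubated 5 hrs at 37C, exposed to compounds for 17 hrs, then viability was read as CellTiter-Glo luminescence after 30 min at room temperature, in the reporter wells.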
For orientation: Quantitative high-throughput screening tests each substance at several concentrations.

The nature of assay [2]: qHTS assay to identify small molecule agonists of H2AX (AID 1224845; active means well fitted activation curve with a large enough effect in the signal ratio in the repeat runs, not every such curve was filed as active; the % refers to the signal ratio; further: on the % scale 0 is the no-effect control and ±100 the full control effect). The gist of the method:
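Wild-type CHO-K1 cells, plated overnight, exposed 3hr at 37C to 15 concentrations (0.76% DMSO final). Lysed, then HTRF anti-pH2AX (S139) cryptate and anti-H2AX-d2 antibodies, 24 hr room temperature; 665/620 nm emission read.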

Assay [3] in a line: qHTS assay to identify small molecule agonists of the hypoxia (HIF-1) signaling pathway (AID 1224846; active means well fitted activation curve with a large enough effect in the signal ratio in the repeat runs, not every such curve was filed as active; the % refers to the signal ratio; further: on the % scale 0 is the no-effect control and ±100 the full control effect). In short, it runs like this: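 HRE-bla ME-180 cells (beta-lactamase reporter under hypoxia response element) were plated at 2,000 cells/well in medium with 0.5% dialyzed FBS, rested 5 hrs, then given compounds in DMSO for 17 hrs at 37C, 5% CO2. Reporter induction was read with CCF4-AM FRET substrate.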

Assay [4] in a line: qHTS assay to identify small molecule agonists of H2AX - cell viability counter screen (AID 1224847; calls by dose curve; further: nearly all actives have a fitted effect of over 30% in size; further: potency means the concentration at half of the fitted maximal effect). The gist of the method: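 Quantitative HTS viability measurement: CHO-K1 wild-type cells in serum (10% FBS) medium, short 3 hr drug exposure at 37C with 0.76% DMSO, CellTiter-Glo luminescent detection.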
Assay [5] in a line: qHTS RealTime-Glo MT Cell Viability Assay in HepG2 cells - 24 hour (AID 1224867). Further: nearly all actives have a fitted effect of over 50% in size. Further: potency means the concentration at half of the fitted maximal effect. In short, it runs like this:
(§1)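 Cells + NanoLuc/prosubstrate dispensed (600 cells/well) → 5 h at 37 C/5% CO2 → compounds in DMSO transferred → 40 h incubation at 37 C, luminescence read at 0, 8, 16, 24, 32, 40 h.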

A short description of assay [6]: qHTS RealTime-Glo MT Cell Viability Assay in HEK293 cells - 32 hour (AID 1224868). Further: nearly all actives have a fitted effect of over 50% in size. Further: potency means the concentration at half of the fitted maximal effect. In short, it runs like this:
(§2)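 Tox21 10K qHTS, HEK293, 600 cells/well, RealTime-Glo reagent co-dispensed with cells; 5 h preincubation, compound by pintool, 37 C, luminescence at 0–40 h.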

Assay [7] can be described thus: A CellTox Green Cytotoxicity Assay to monitor cytotoxicity in HEK293 cells - 0 hour (AID 1224869). Further: on the % scale 0 is the no-effect control and ±100 the full control effect; nearly all actives have a fitted effect of over 50% in size. In short, it runs like this: (§3)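 HEK293 cells premixed with CellTox Green dye were seeded at 600 cells/well and left 5 h at 37 C/5% CO2 before pin transfer of 23 nL compound in DMSO. Fluorescence from dye bound to dead-cell DNA was read during 40 h treatment.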
Assay [8] is described as follows: A CellTox Green Cytotoxicity Assay to monitor cytotoxicity in HEK293 cells - 40 hour (AID 1224871). Further: nearly all actives have a fitted effect of over 45% in size. Further: potency means the concentration at half of the fitted maximal effect. In short, it runs like this: as §3
Assay [9] is described as follows: qHTS RealTime-Glo MT Cell Viability Assay in HEK293 cells - 16 hour (AID 1224872). Further: nearly all actives have a fitted effect of over 50% in size. Further: potency means the concentration at half of the fitted maximal effect. The gist of the method:
as §2

A short description of assay [10]: qHTS RealTime-Glo MT Cell Viability Assay in HepG2 cells - 8 hour (AID 1224873). Further: nearly all actives have a fitted effect of over 55% in size. Further: potency means the concentration at half of the fitted maximal effect. In short, it runs like this: (§4)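 HepG2 cells (600/well) mixed with RealTime-Glo MT reagent, settled 5 h at 37 C/5% CO2 before compound addition. Nonlytic NanoLuc luminescence from viable-cell prosubstrate reduction read repeatedly during 40 h treatment at 37 C.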
A short description of assay [11]: qHTS RealTime-Glo MT Cell Viability Assay in HEK293 cells - 40 hour (AID 1224874). Further: nearly all actives have a fitted effect of over 50% in size. Further: potency means the concentration at half of the fitted maximal effect. On max response: on the % scale 0 is the no-effect control and ±100 the full control effect. The note with it: RealTime-Glo luminescence; max response: stronger effect = lower value. The gist of the method:
(§5)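 HEK293 cells mixed with RealTime-Glo reagents (NanoLuc plus cell-permeant prosubstrate) at 600 cells/well, preincubated 5 h at 37 C/5% CO2, then given 23 nL compound in DMSO. Nonlytic luminescence from viable cells was read at 0, 8, 16, 24, 32 and 40 h.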

The nature of assay [12]: A CellTox Green Cytotoxicity Assay to monitor cytotoxicity in HEK293 cells - 24 hour (AID 1224875). Further: nearly all actives have a fitted effect of over 45% in size. Further: potency means the concentration at half of the fitted maximal effect. On activity change: on the % scale 0 is the no-effect control and ±100 the full control effect. The gist of the method:
as §3

Assay [13] is described as follows: A CellTox Green Cytotoxicity Assay to monitor cytotoxicity in HepG2 cells - 16 hour (AID 1224876). Further: nearly all actives have a fitted effect of over 45% in size. Further: potency means the concentration at half of the fitted maximal effect. The gist of the method: (§6)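 HepG2 cells were seeded together with the CellTox Green dye at 600 cells/well, left 5 h at 37 C/5% CO2, then given compounds in DMSO. Fluorescence from dye bound to dead-cell DNA was read repeatedly over 40 h of treatment at 37 C.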
A short description of assay [14]: qHTS RealTime-Glo MT Cell Viability Assay in HepG2 cells - 32 hour (AID 1224877). Further: nearly all actives have a fitted effect of over 55% in size. Further: potency means the concentration at half of the fitted maximal effect. The gist of the method:
as §1

Assay [15] is described as follows: qHTS RealTime-Glo MT Cell Viability Assay in HEK293 cells - 0 hour (AID 1224880). Further: nearly all actives have a fitted effect of over 45% in size. Further: potency means the concentration at half of the fitted maximal effect. In short, it runs like this: as §5
Assay [16] in a line: qHTS assay to identify small molecule antagonists of the estrogen related receptor (ERR) signaling pathway from Tox21 library (AID 1224848). Further: nearly all actives have a fitted effect of over 50% in size. Further: potency means the concentration at half of the fitted maximal effect. The gist of the method:
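ERR reporter cell line (from NTP) seeded 2,000 cells/well, rested 6 h at 37 C/5% CO2, then pin-dosed with compounds in DMSO. After 18 h at 37 C, ONE-Glo added; luminescence read after 30 min at room temperature.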

A short description of assay [17]: qHTS assay to identify small molecule agonists of the estrogen related receptor (ERR) signaling pathway from Tox21 library (AID 1224849; calls by dose curve; further: on the % scale 0 is the no-effect control and ±100 the full control effect; nearly all actives have a fitted effect of over 15% in size). The note with it: ERR reporter cell line, ONE-Glo luciferase, 18 h. In short, it runs like this: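 ERR reporter cell line (NTP) seeded, rested 6 h at 37 C/5% CO2, then pinned with Tox21 compounds in DMSO. After 18 h at 37 C, ONE-Glo luciferase luminescence was read following 30 min at room temperature.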

Assay [18] is described as follows: A CellTox Green Cytotoxicity Assay to monitor cytotoxicity in HepG2 cells - 24 hour (AID 1224878). Further: nearly all actives have a fitted effect of over 45% in size. Further: potency means the concentration at half of the fitted maximal effect. The gist of the method: as §6
Assay [19] can be described thus: A CellTox Green Cytotoxicity Assay to monitor cytotoxicity in HepG2 cells - 40 hour (AID 1224879). Further: nearly all actives have a fitted effect of over 40% in size. Further: potency means the concentration at half of the fitted maximal effect. In short, it runs like this:
as §6

A short description of assay [20]: qHTS RealTime-Glo MT Cell Viability Assay in HepG2 cells - 40 hour (AID 1224870). In short, it runs like this:
as §4

With `O=C(O)CF`, the Potency result in assay [1], in [2], in [4], in assay [5], in assay [6] and in assay [7] was “inactive” in each case. For the same compound, the Potency entry in assay [8], in assay [9], in assay [10], in assay [12], in [13] and in assay [14] was “inactive” in each case. Also, the Potency entry in assay [15] is “inactive”. Further, the outcome in assay [3] was inactive. Besides, in assay [11], the max response is 2.85% (inactive) and 14% (inactive).
Consider `CCC1(c2ccc(N)cc2)CCC(=O)NC1=O` (configuration not stated), for which the Potency entry in assay [1], in [2], in [4], in [16], in [5] and in assay [6] was “inactive” each time. In addition, the Potency result in assay [7], in assay [8], in [9], in assay [10], in assay [12] and in [13] was “inactive” in each case. The Potency entry in assay [14], in assay [18], in [19] and in [15] was “inactive” throughout. For the same compound, the activity change, positive = activation in assay [17] (at 42.5 µM (top of the series)) was 5.08% (inactive); in assay [17] (at 92.4 µM (top of the series)), -19.8% (inactive). Also, in [11], the max response is 6.38% (inactive).
Consider `C=CC(=O)OCC(CC)(COC(=O)C=C)COC(=O)C=C`, for which the Potency in assay [1] is 20 µM (active) and 12.3 µM (active); in assay [16], 15.8 µM (active) and 19.3 µM (active); in assay [5], 25.2 µM (active) and 12.3 µM (active); in assay [6], 3.56 µM (active) and 11 µM (active); in [20], 35.6 µM (active) and 12.3 µM (active); in [8] it was 4.48 µM (active) and 7.76 µM (active). Besides, the Potency in assay [9] is 6.33 µM (active) and 12.3 µM (active); in assay [11], 3.56 µM (active) and 9.77 µM (active); in assay [14], 25.2 µM (active) and 12.3 µM (active); in assay [18] it was 14.2 µM (active); in assay [19] it was 12.6 µM (active). For the same compound, in assay [17] (at 92.4 µM (top of the series)), the activity change, positive = activation is -82.1% (inactive) and -76.4% (inactive). The Potency result in assay [7], in assay [12], in [13] and in assay [15] was “inactive” throughout.
`Cc1ccc(N=CN(C)C=Nc2ccc(C)cc2C)c(C)c1`: the Potency in [1] was 43.8 µM (active) and 30.9 µM (active) and inactive; in assay [4], 101 µM (active) and inactive; in assay [6], 43.8 µM (active) and 43.6 µM (active) and inactive; in assay [9], 43.8 µM (active) and 38.9 µM (active) and inactive; in assay [11], 43.8 µM (active) and 43.6 µM (active); in assay [19], 43.6 µM (active) and inactive. The Potency result in [2], in [5], in assay [7], in assay [8], in [12] and in [13] was “inactive” in each case. For the same compound, the Potency entry in assay [14] and in assay [15] was “inactive” throughout. Besides, in assay [3], the result was inactive. The max response in assay [11] was -1.79% (inactive).
In the case of `CC(C)Nc1ccc(Nc2ccccc2)cc1`, the Potency in [4] was 50.3 µM (active) and 89.8 µM (active); in [16], 15.3 µM (active) and 48.6 µM (active); in [5], 54.7 µM (active) and 49 µM (active); in assay [6], 17.3 µM (active) and 19.5 µM (active); in assay [8], 48.8 µM (active) and 49 µM (active); in assay [9], 17.3 µM (active) and 19.5 µM (active). Further, the Potency in assay [10] is 48.8 µM (active) and 38.9 µM (active); in assay [11], 17.3 µM (active) and 17.4 µM (active); in [12], 48.8 µM (active) and 54.9 µM (active); in [13], “inactive and 49 µM (active)”; in [14], 54.7 µM (active); in assay [18], 43.6 µM (active). In addition, the Potency in [19] was 43.6 µM (active); in assay [15], 7.73 µM (active) and 19.5 µM (active). In addition, the activity change, positive = activation in assay [17] (at 92.4 µM (top of the series)) is -81.7% (inactive) and -69.9% (inactive). Besides, in assay [7], the Potency result is “inactive”.

Source of the values: PubChem BioAssay (Tox21).
